A selection: hits, their analogues and other compounds. The true share with any hit is near 5.4%.
aDG glyco up: increases alpha dystroglycan glycosylation | activation, % at 10 µM | actives 0.22% (n = 360,000) | Pro5-aDG cells, alpha-DG glycosylation AlphaScreen (IIH6); 0% Pro5, 100% B10-LARGE cell signal;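 active = activation of at least 8% versus controls, or a plate z-score of at least 8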;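 note: Pro5 are CHO cells carrying HIG-tagged alpha-DG that lacks glycosylation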
rCAG binder: molecules binding r(CAG) RNA repeats | r(CAG) RNA repeat, TO-PRO-1 dye displacement fluorescence | inhibition, % at 3 µM | actives 1.3% (n = 370,000);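 active = inhibition above the plate cutoff, the mean of all test compounds on that plate plus 3 SD, cut at about 35% in these data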;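 note: 0% = DMSO alone and 100% = 100 µM mitoxantrone as full dye displacement; higher means more dye released from RNA so lower well fluorescence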
PHOSPHO1 block: PHOSPHO1 (human) inhibition | recombinant PHOSPHO1, absorbance phosphatase assay | inhibition, % at 13.3 µM | actives 1.1% (n = 290,000) | Q8TCT1; in the data active = inhibition above about 60%
Target sequence (Q8TCT1 whole entry, looked up): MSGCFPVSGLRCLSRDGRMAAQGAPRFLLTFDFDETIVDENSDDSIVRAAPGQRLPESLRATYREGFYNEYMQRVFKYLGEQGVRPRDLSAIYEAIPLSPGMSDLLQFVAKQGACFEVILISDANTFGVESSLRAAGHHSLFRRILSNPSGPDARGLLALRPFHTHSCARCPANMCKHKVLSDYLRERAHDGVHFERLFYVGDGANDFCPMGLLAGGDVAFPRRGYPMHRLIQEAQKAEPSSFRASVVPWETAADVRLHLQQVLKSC
ALR inh: inhibitors of human sulfhydryl oxidase ALR; P55789; purified ALR, DTT oxidation, H2O2 HRP-luminol luminescence; inhibition, % (no concentration beside the values); actives 3.8% (n = 290,000); AID 485317;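 active = mean replicate inhibition above about 79%, with every replicate also reaching it, limit read from the data; inconclusive = only one of the two criteria met; inactive = mean below limit and not every replicate reaching it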
Target sequence (P55789 whole entry, looked up): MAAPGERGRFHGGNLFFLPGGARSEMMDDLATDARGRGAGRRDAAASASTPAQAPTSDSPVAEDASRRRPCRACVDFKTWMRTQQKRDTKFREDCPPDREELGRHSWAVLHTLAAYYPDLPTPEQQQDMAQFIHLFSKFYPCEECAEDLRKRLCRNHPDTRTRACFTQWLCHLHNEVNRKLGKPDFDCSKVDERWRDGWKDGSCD
APOBEC3G inh: blocks human APOBEC3G single-stranded DNA deamination | Q9HC16 | recombinant A3G, ssDNA deamination FAM/TAMRA fluorescence | inhibition, % at 20 µM | actives 0.28% (n = 330,000) | AID 493012;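 active = inhibition of at least 40% at 20 µM, with no more than 30% in the related APOBEC3A deaminase screen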;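 note: plate controls were DMSO wells with A3G for no effect and wells lacking A3G enzyme for full effect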
APOBEC3A inh: blocks human APOBEC3A ssDNA deamination; P31941; recombinant A3A, FAM/TAMRA ssDNA deamination fluorescence; inhibition, % at 20 µM; actives 0.41% (n = 330,000);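 active = at least 40% inhibition at 20 µM here, with at most 30% in a related deaminase screen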;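 note: plate controls were A3A with DMSO for no effect and wells lacking A3A enzyme for full effect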
* marks the source's active call; other numbers are inactive results; u = inconclusive; x = no result given.

SMILES	aDG glyco up	rCAG binder	PHOSPHO1 block	ALR inh	APOBEC3G inh	APOBEC3A inh
O=C(NCCNS(=O)(=O)c1ccc(Cl)cc1)c1cc(OCC(F)(F)F)ccc1OCC(F)(F)F	0	-2	1	-16	-3	-2
Cc1cs/c(=N\N=C\c2ccccc2)n1Cc1ccco1	0	-1	-6	84*	x	x
CC(C)(C)c1ccc(C(=O)Oc2ccccc2CCC(=O)O)cc1	0	18	11	91*	-9	-3
COc1ccc(/C(C)=N/Nc2cccc(C(=O)O)c2)cc1OC	0	3	-31	-14	2	5
COc1cc(/C=N/NC(=O)CCNC(=O)c2ccccc2Cl)ccc1O	-1	-1	9	99*	-10	-1
COc1cccc(NC(=O)c2cc(OC)c(OC)c(OC)c2Br)c1	0	2	14	97*	-4	-2
CN1C(=O)/C(=C/c2ccccc2OCc2ccccc2F)NC1=S	0	3	-98	-7	-1	-1
CCN1C[C@@H]2[C@@H]3C(=O)N(C)C(=O)[C@@H]3[C@](Cc3ccccc3)(C1=O)N2C(=O)c1ccc(C(C)(C)C)cc1	0	-10	x	x	x	x
COC(CN(C(=O)CCl)C(C(=O)NC1CCCCC1)c1ccccc1C)OC (configuration not stated)	0	-10	-12	77*	-5	-2
CC(C)NS(=O)(=O)c1ccc2c(c1)NCC2	0	2	-6	99*	-7	0
CN(C)c1ccc(/C=C(\NC(=O)c2ccccc2)C(=O)NCCCn2ccnc2)cc1	0	0	28	99*	-3	-2
Cc1ccc(Nc2nc(/N=C/NO)n[nH]2)cc1C	0	0	65*	61	-2	0
O=C(Nc1ccc(Cl)c(Cl)c1)C1CCN(c2nnc(-n3cccc3)s2)CC1	x	6	x	x	x	x
Cn1c(=O)[nH]c(=O)c2c1nc(Br)n2C/C=N/Nc1ccccc1	0	5	-5	100*	-2	-1
CCCCCCCCN1C(=O)[C@@H](CC(=O)NCc2cccs2)C[C@@]2(C(=O)OC)C1=C[C@H](C1CCCC1)O[C@@H]2C	x	2	x	x	x	x
COC(=O)CN(Cc1cn(Cc2ccccc2)nn1)S(=O)(=O)c1ccccc1Br	x	1	x	x	x	x
Cc1c(NS(=O)(=O)c2cc3c(cc2Br)CCN3C(=O)C2CC2)c(=O)n(-c2ccccc2)n1C	x	9	x	x	x	x
O=S1(=O)c2ccccc2-c2c(nnn2Cc2ccccc2)CN1C1CC1	x	1	x	x	x	x
COc1ccc(NC2C=CS(=O)(=O)C2)c(OC)c1 (configuration not stated)	0	-1	-7	85*	-2	1
Cc1ccccc1-c1ccc2c(c1)[C@@H]1C[C@H]3[C@@H](CN1CC2)[C@H](C)OC(c1ccccc1)N3C (some centres not stated)	x	6	x	x	x	x
Cc1cc(=O)[nH]c(SCCc2ccccc2)n1	0	0	30	-3	-9	-7
OC[C@@H]1CN(Cc2ccncc2)C[C@H](n2cnc3c(N4CCCC4)ncnc32)O1	0	1	x	x	x	x
CCc1ccc(N2C(=O)Cc3c2nc(N)c(C#N)c3N)cc1	0	16	-4	-64	-7	2
CC(C)(CCc1ccccn1)C(=O)CCCc1ccccn1	0	2	x	x	x	x
CCOC(=O)Cc1csc(SCC(=O)N2CCN(c3ccc(OC)cc3)CC2)n1	0	-2	-4	87*	-6	-2
SMILES	aDG glyco up	rCAG binder	PHOSPHO1 block	ALR inh	APOBEC3G inh	APOBEC3A inh
C=CCNC(=O)CSc1nc2sc3c(c2c(=O)n1CCCOC)CCC3	0	6	34	81*	-1	-3
CCOC(=O)N1CCC(NC(=O)CS(=O)Cc2nc(-c3ccccc3C)oc2C)CC1 (configuration not stated)	0	-2	21	99*	0	1
Cn1ccnc1SCC(=O)Nc1ccc(Oc2ccccc2)cc1	0	0	84*	99*	-4	-2
O=C(c1cc(C2CCCCN2S(=O)(=O)c2cccs2)on1)N1CCOCC1 (configuration not stated)	0	0	x	x	x	x
COc1cc(C(=O)N/N=C/c2ccc(OC(=O)c3ccccc3Cl)c(OC)c2)ccc1O	0	x	28	14	-7	-4
Cc1ccc(NC2CCCN(C(=O)c3ccccc3-c3ncc[nH]3)C2)cc1C (configuration not stated)	0	-4	33	99*	-4	-3
CCN(CC)CC(=O)Nc1ccc(-c2nc3cc(NC(=O)CN(CC)CC)ccc3o2)cc1	1	-4	-4	-20	-5	3
c1ccc2c(-c3nnc(SCc4cn5ccccc5n4)o3)c[nH]c2c1	0	5	85*	34	-5	-18
CCOc1ccc2nc(SC3CC(=O)N(c4ccc(C)cc4)C3=O)sc2c1 (configuration not stated)	0	-2	84*	-17	-6	-7
CN(C)NC1=CC(=[N+]2CCCC2)CC(C)(C)C1	0	-3	-50	26	0	19
COc1cccc(CCNS(=O)(=O)c2c(C)n[nH]c2C)c1	x	2	x	x	x	x
Cc1ccc2nc(-c3ccc(Cl)cc3)c(CC3CCCCC3)n2c1	0	7	x	x	x	x
COc1cc(/C=N/NC(=O)c2nc3ccccn3c2C)cc(OC)c1O	0	-1	-29	99*	0	6
COc1ccc(C2=NNC(=O)C2(C)Br)cc1 (configuration not stated)	0	12	x	x	x	x
COC(=O)[C@]12C[C@H](CC(=O)N3CCN(C(=O)c4ccco4)CC3)C(=O)N(CCc3ccc(OC)c(OC)c3)C1=C[C@H](C(C)C)O[C@@H]2C1CC1	x	1	x	x	x	x
COc1ccc(-c2csc(Nc3ccccc3)[n+]2Cc2ccccc2)cc1	0	1	-8	x	1	2
CCCC(=O)Nc1nc2ccc(OC)cc2s1	0	0	16	-15	1	0
Cc1ccc(C(=O)CSc2ncn[nH]2)cc1	0	-3	97*	55	-4	-1
NS(=O)(=O)c1ccc(NC(=O)c2cccc3cc4ccccc4nc23)cc1	0	25	x	x	x	x
COc1cccc(NC(=O)CN2CCN(c3ccc(F)cc3)CC2)c1	0	-10	-2	97*	-7	-3
CC(C)CN1C(=O)C[C@@]2(C(=O)N(C)c3ccc(NS(=O)(=O)C4CC4)cc32)C1c1ccccc1 (some centres not stated)	x	3	x	x	x	x
Cc1cc(C)cc(NC(=O)NC2CCN(S(=O)(=O)c3ccc(F)cc3)CC2)c1	x	2	x	x	x	x
Cc1ccc(N=Nc2c(O)[nH]c3ccc(F)cc23)cc1	0	5	-13	-8	1	-5
CN(C)CCSc1nc(N)c2c3c(sc2n1)CN(C)CC3	0	6	44	99*	25	8
COc1cccc(C2Nc3ccccc3C(=O)N2O)c1O (configuration not stated)	0	3	20	87*	-6	-22
N#CC1=C2Sc3ccccc3N2CCCC1=O	0	-1	14	25	-6	-4

High-throughput results deposited in PubChem by several laboratories.
